The whole screen tested about 5,500 compounds, of which about 2,000 (36%) were called active. Inconclusive results (about 18%) are left out. Cut-off read from the data, not from the text of the source: active = normalized growth mostly below about 0.91 (no sharp cut-off); inconclusive = no clear call, values can overlap the other calls; inactive = mostly above about 0.92. The list shows a part of the results.
Test: chemical genetic growth profiling, strain panel (AID 1159580);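 note: tested at 20 µM; growth read once vehicle control cultures reached saturation at 30 °C; 1 = growth at the plate median or of vehicle wells; lower values mean less growth of the strain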
Conditions: S. cerevisiae deletion strains, growth OD
[1] = locus YHR030C, strain SLT2, hits give low values
[2] = locus YHR079C, strain IRE1, hits give low values
[3] = locus YJL095W, strain BCK1, hits give low values
[4] = locus YJR066W, strain TOR1, hits give low values
[5] = locus YLR113W, strain HOG1, hits give low values
[6] = locus YNL183C, strain NPR1, hits give low values
[7] = locus YOR231W, strain MKK1, hits give low values
[8] = locus YPL256C, strain CLN2, hits give low values

Measured: normalized growth

N#CC(C(=O)Nc1cccc(C(F)(F)F)c1)C(=S)Nc1ccccc1Cl (stereo unspecified)
inactive: locus YAR019C, strain CDC15, hits give low values 0.992 | locus YDL017W, strain CDC7, hits give low values 0.985 | locus YDL028C, strain MPS1, hits give low values 1 | locus YDL108W, strain KIN28, hits give low values 0.99 | locus YDL132W, strain cdc53, hits give low values 0.976 | locus YDR052C, strain DBF4, hits give low values 1 | locus YDR054C, strain cdc34, hits give low values 0.98 | locus YER123W, strain YCK3, hits give low values 0.969 | locus YFL009W, strain cdc4, hits give low values 0.989 | locus YFL029C, strain CAK1, hits give low values 1 | locus YFR003C, strain YPI1, hits give low values 0.997 | locus YFR019W, strain FAB1, hits give low values 0.957 | locus YFR028C, strain CDC14, hits give low values 0.977 | locus YGR092W, strain DBF2, hits give low values 0.98 | [1] 0.957 | [2] 0.978 | locus YHR205W, strain SCH9, hits give low values 0.975 | locus YIL147C, strain SLN1, hits give low values 0.996 | [3] 0.914 | locus YJR016C, strain ILV3, hits give low values 0.978 | [4] 0.78 | locus YKL048C, strain ELM1, hits give low values 0.986 | locus YKL101W, strain HSL1, hits give low values 0.994 | locus YKL193C, strain SDS22, hits give low values 0.998 | locus YLR133W, strain CKI1, hits give low values 0.984 | locus YLR403W, strain SFP1, hits give low values 0.979 | locus YML070W, strain DAK1, hits give low values 0.966 | locus YMR001C, strain CDC5, hits give low values 0.995 | locus YMR205C, strain PFK2 (second series), hits give low values 0.991 | locus YMR277W, strain FCP1, hits give low values 0.98 | locus YNL006W, strain LST8, hits give low values 0.991 | locus YNL020C, strain ARK1, hits give low values 0.981 | locus YNL207W, strain RIO2, hits give low values 0.996 | locus YNL307C, strain MCK1 (second series), hits give low values 0.983 | locus YOL078W, strain AVO1, hits give low values 0.992 | locus YOL136C, strain PFK27, hits give low values 0.959 | locus YOR061W, strain CKA2, hits give low values 0.97 | [7] 1.01 | locus YOR329C, strain SCD5, hits give low values 0.997 | locus YPL153C, strain RAD53, hits give low values 0.963 | locus YPL204W, strain HRR25, hits give low values 0.963 | locus YPL209C, strain IPL1, hits give low values 1 | locus YPR025C, strain CCL1, hits give low values 0.993 | strain NNK1, hits give low values 1.02 | strain TSCII, hits give low values 0.996
active: locus YDL214C, strain PRR2, hits give low values 0.296 | locus YDR477W, strain SNF1, hits give low values 0.105 | locus YER133W, strain GLC7, hits give low values 0.143 | locus YGR040W, strain KSS1, hits give low values 0.147 | locus YGR052W, strain FMP48, hits give low values 0.396 | [5] 0.449 | [6] 0.191 | [8] 0.501 | locus YPR111W, strain DBF20, hits give low values 0.784

O=C1NCCN=C(c2ccccc2)c2ccccc21
inactive: locus YAL013W, strain DEP1, hits give low values 0.999 | locus YBR229C, strain ROT2, hits give low values 1 | locus YCL061C, strain MRC1, hits give low values 0.99 | locus YDL101C, strain DUN1, hits give low values 0.984 | locus YDL134C, strain PPH21, hits give low values 1.01 | locus YDR150W, strain NUM1, hits give low values 0.911 | locus YEL061C, strain CIN8, hits give low values 0.995 | locus YGR078C, strain PAC10, hits give low values 0.99 | [1] 1.03 | locus YHR087W, strain rtc3, hits give low values 0.999 | locus YJL187C, strain SWE1, hits give low values 0.997 | locus YJR043C, strain POL32, hits give low values 0.995 | locus YJR075W, strain HOC1, hits give low values 1.01 | locus YLR039C, strain RIC1, hits give low values 0.985 | locus YLR058C, strain SHM2 (second series), hits give low values 0.998 | locus YLR085C, strain ARP6, hits give low values 1.01 | locus YLR262C, strain YPT6, hits give low values 0.968 | locus YML094W, strain GIM5, hits give low values 0.98 | locus YMR219W, strain ESC1, hits give low values 0.999 | locus YMR263W, strain SAP30, hits give low values 0.973 | locus YMR307W, strain GAS1, hits give low values 0.994 | locus YNL153C, strain GIM3, hits give low values 0.99 | locus YNL298W, strain CLA4 (second series), hits give low values 1.01 | locus YNL322C, strain KRE1, hits give low values 0.994 | locus YNR030W, strain Alg12, hits give low values 1 | locus YOL006C, strain TOP1, hits give low values 1 | locus YPL055C, strain LGE1, hits give low values 0.956 | locus YPL241C, strain CIN2, hits give low values 0.976 | locus YPR135W, strain CTF4, hits give low values 1.01

CC(=O)c1ccc[nH]1
inactive: locus YAL021C, strain ccr4, hits give low values 1.01 | locus YAL026C, strain drs2, hits give low values 1 | locus YAL030W, strain snc1, hits give low values 0.997 | locus YBL061C, strain skt5, hits give low values 0.996 | locus YBR009C, strain hhf1, hits give low values 1.02 | locus YBR023C, strain chs3, hits give low values 0.998 | locus YBR171W, strain sec66, hits give low values 1.01 | locus YBR231C, strain swc5, hits give low values 1 | locus YBR279W, strain paf1, hits give low values 1.01 | locus YCL011C, strain gbp2, hits give low values 1 | locus YCL016C, strain dcc1, hits give low values 0.997 | locus YCL069W, strain vba3, hits give low values 1 | locus YCR088W, strain abp1, hits give low values 1.01 | locus YDL005C, strain med2, hits give low values 0.99 | locus YDL040C, strain nat1, hits give low values 0.998 | locus YDR001C, strain nth1, hits give low values 1 | locus YDR069C, strain doa4, hits give low values 1.01 | locus YDR137W, strain rgp1, hits give low values 0.98 | locus YDR159W, strain sac3, hits give low values 0.975 | locus YDR195W, strain ref2 0.979 | locus YDR297W, strain sur2, hits give low values 1.01 | locus YDR334W, strain swr1, hits give low values 0.995 | locus YDR335W, strain msn5, hits give low values 0.993 | locus YDR392W, strain spt3, hits give low values 1.01 | locus YEL003W, strain gim4, hits give low values 0.998 | locus YEL037C, strain rad23, hits give low values 1 | locus YEL061C, strain CIN8 (second series), hits give low values 1.01 | locus YER015W, strain faa2, hits give low values 1 | locus YER016W, strain bim1, hits give low values 0.995 | locus YER111C, strain swi4, hits give low values 0.994 | locus YER155C, strain BEM2 (second series), hits give low values 0.994 | locus YFR010W, strain ubp6, hits give low values 1 | locus YGL167C, strain pmr1, hits give low values 0.988 | locus YGL173C, strain kem1, hits give low values 0.998 | locus YGL227W, strain vid30, hits give low values 0.996 | locus YGL240W, strain doc1, hits give low values 1 | locus YGL253W, strain hxk2, hits give low values 1 | locus YHR013C, strain ard1, hits give low values 1.01 | locus YHR027C, strain rpn1, hits give low values 0.991 | [1] 1 | [2] 0.992 | locus YHR142W, strain chs7, hits give low values 1 | locus YJL092W, strain hpr5, hits give low values 0.992 | locus YJL095W, strain BCK1 (second series), hits give low values 0.988 | [3] 0.988 | locus YJL115W, strain asf1, hits give low values 0.993 | locus YJL129C, strain trk1, hits give low values 0.988 | locus YJL154C, strain vps35, hits give low values 0.996 | locus YJL164C, strain tpk1, hits give low values 1.01 | locus YJL166W, strain qcr8, hits give low values 1.01 | [4] 0.942 | locus YKL160W, strain elf1, hits give low values 1 | locus YKR026C, strain gcn3, hits give low values 0.998 | locus YKR091W, strain srl3, hits give low values 0.999 | locus YLL001W, strain dnm1, hits give low values 1.01 | locus YLL026W, hits give low values 1 | locus YLL041C, strain sdh2, hits give low values 1 | locus YLR027C, strain aat2, hits give low values 1 | [5] 1 | locus YLR221C, strain rsa3, hits give low values 1.01 | locus YLR258W, strain gsy2, hits give low values 1.01 | locus YLR262C, strain YPT6 (second series), hits give low values 1.03 | locus YLR320W, strain mms22, hits give low values 1 | locus YLR342W, strain FKS1, hits give low values 0.999 | locus YLR357W, strain rsc2, hits give low values 0.971 | locus YLR370C, strain arc18, hits give low values 0.994 | locus YLR384C, strain iki3, hits give low values 0.997 | locus YML120C, strain ndi1, hits give low values 1.01 | locus YMR058W, strain fet3, hits give low values 0.997 | locus YMR125W, strain sto1, hits give low values 0.997 | locus YMR129W, hits give low values 0.996 | locus YMR205C, strain PFK2, hits give low values 1.01 | locus YMR231W, strain pep5, hits give low values 1 | locus YNL071W, strain lat1, hits give low values 1 | [6] 0.902 | locus YNL209W, strain ssb2, hits give low values 1.01 | locus YNL248C, strain rpa49, hits give low values 0.98 | locus YNL322C, strain KRE1 (second series), hits give low values 0.986 | locus YNR049C, strain mso1, hits give low values 1.01 | locus YOR001W, strain rrp6, hits give low values 1 | locus YOR070C, strain gyp1, hits give low values 1.01 | locus YOR080W, strain dia2, hits give low values 1 | locus YOR083W, strain WHI5, hits give low values 1 | locus YOR106W, strain vam3, hits give low values 0.985 | [7] 1.02 | locus YOR265W, strain rbl2, hits give low values 1.02 | locus YOR270C, strain vph1, hits give low values 1.01 | locus YOR290C, strain snf2, hits give low values 0.992 | locus YPL051W, strain arl3, hits give low values 1.02 | locus YPL078C, strain atp4, hits give low values 1.01 | locus YPL106C, strain sse1, hits give low values 0.978 | locus YPL240C, strain hsp82, hits give low values 0.994 | [8] 0.99

Reference: PubChem BioAssay AID1159580 (chemical genetic matrix, 2015)
